ugtP null kill: growth inhibition of ugtP-null S. aureus, primary screen, RN4220 ugtP deletion, OD600 | 330,000 compounds, 0.54% hits | 16 h | growth inhibition, % (no concentration beside the values); in the data active = growth inhibition above about 68%;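 note: plate controls were untreated wells for no effect and antibiotic for full effect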
3CLpro inhibitor: SARS-CoV 3CLpro protease inhibitors, primary screen, biochemical, quenched FRET; 290,000 compounds, 0.14% hits; recombinant SARS-CoV 3CLpro, quenched FRET peptide cleavage; Replicase polyprotein 1ab (Severe acute respiratory syndrome coronavirus), P0C6X7; inhibition, % at 6 µM; in the data active = inhibition above about 12%
Mtb bLac sens: beta-lactam sensitization of Mtb H37Rv, H37Rv. inhibition, % at 25 µM. AID 434955, 2010. 330,000 compounds, 0.27% hits. M. tuberculosis H37Rv growth with meropenem, percent inhibition; call rule not given here;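 note: growth measured after seven days incubation then overnight dye step; 0% = bacteria only wells and 100% = bacteria with antibiotic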
Sa RN4220 lethal: growth inhibition of S. aureus RN4220, primary screen, OD600. inhibition, % (concentration not given with the values). 330,000 compounds, 0.33% hits. 16 h; in the data active = inhibition above about 85%;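 note: plate controls were untreated cells for no effect and reference antibiotic for full effect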
MazF activator: activators of E. coli MazEF toxin-antitoxin RNase, primary screen, biochemical, fluorescence, uHTS | Endoribonuclease toxin MazF (Escherichia coli (strain K12)), P0AE70 | FAM/BHQ RNA-DNA oligo cleavage fluorescence, 5 h | activation, % at 20 µM | 350,000 compounds, 0.32% hits | AID 504720, 2011; in the data active = activation above about 50%
Target sequence (P0AE70 whole entry, looked up): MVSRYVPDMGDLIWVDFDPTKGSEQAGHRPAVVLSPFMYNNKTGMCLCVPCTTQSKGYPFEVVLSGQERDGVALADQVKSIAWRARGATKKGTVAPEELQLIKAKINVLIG
CCHF vOTU inh-1: CCHFV vOTU protease inhibitors, primary screen, biochemical, Pep-AMC substrate, fluorescence. inhibition, % at 11.5 µM. 370,000 compounds, 0.55% hits. AID 651958, 2012; note: 0% = vehicle wells with enzyme and 100% = no enzyme wells
CCHF vOTU inh-2: CCHFV vOTU protease inhibitors, confirmation, biochemical, Pep-AMC substrate, fluorescence. shares compounds with CCHF vOTU inh-1. Recombinant CCHFV vOTU. inhibition, % at 11.5 µM. 1,900 compounds, 17% hits
* hit, by the source's call; ? = inconclusive; . = not tested or not shown. Hits are enriched below; roughly 1.3% of the tested compounds scored in any of these assays. Cut-off read from the data, not from the text of the source, unless noted: active = inhibition above about 30%; inactive = the rest.

SMILES	ugtP null kill	3CLpro inhibitor	Mtb bLac sens	Sa RN4220 lethal	MazF activator	CCHF vOTU inh-1	CCHF vOTU inh-2
COc1ccc(NC(=S)Nc2ccc3nsnc3c2)cc1	-11	8	3	1	-20	118*	100*
CCc1cc(-c2cnnn2Cc2ccccc2)ccc1-c1cn(CC(C)C)nn1	.	.	.	.	4	30*	-10
Cc1ccc(CS(=O)Cc2ccc(C(=O)N3CCN(c4cccc(C)c4C)CC3)o2)cc1 (configuration not stated)	.	.	.	.	4	17	.
CCCCCCCCN1C(=O)[C@H](CC(=O)NCc2ccccc2)C[C@@]2(C(=O)OC)CCCCC=C12	.	.	.	.	.	40*	31*
Cc1ccc(NC2=CC(=O)C(=O)c3ccccc32)cc1	38	1	99	57	4	93*	70*
COC(=O)c1ccc(C=NN2CCN(Cc3ccc(C)cc3C)CC2)cc1	54	.	.	-4	.	.	.
O=C(O)/C(=C/c1ccc(Cl)c([N+](=O)[O-])c1)c1ccc(S(=O)(=O)N2CCCCC2)s1	-6	.	.	4	-8	33*	-4
CCCn1c(O)c(N=NC(=O)CNC(=O)/C=C/c2ccc(OC)cc2)c2ccccc21	-1	4	6	1	3	21	.
CC(C)OC(=S)NC(=NS(=O)(=O)c1ccccc1)c1ccccc1	9	.	.	5	.	.	.
OCCN(Cc1ccccc1)CC(O)COc1ccc(-c2ccccc2)cc1 (configuration not stated)	5	5	72	0	-3	30*	-12
COC(CC(O)CC(O)COCc1ccccc1)OC (configuration not stated)	4	.	.	5	.	.	.
O=C(NN=Cc1ccc(O)c(O)c1)NC12CC3CC(CC(C3)C1)C2	8	.	.	1	.	.	.
N#C/C(=C\c1ccc(N2CCOCC2)cc1)c1ccccc1	11	3	48	0	-11	6	.
COc1cc(C=NNC(=O)C(=O)NCC2CCCO2)cc(Cl)c1O (configuration not stated)	1	.	.	-1	.	.	.
Cc1ccc(-n2c(C)nc3ccccc3c2=O)cc1C	2	0	-2	4	8	0	.
CC(C)(C)C(=O)[C@@H]1[C@@H]2C(=O)N(c3ccc4c(c3)OCCO4)C(=O)[C@@H]2C2c3ccccc3C=CN21 (some centres not stated)	2	-3	1	-3	11	54*	-7
Cc1ccccc1OCC(=O)N1N=C(C(F)(F)F)CC1(O)C(C)(C)C (configuration not stated)	-14	0	0	11	1	33*	10
CC(=NNC(=O)NC1CCCCC1)c1ccc(Cl)s1	-10	.	.	5	.	.	.
O=C(Cc1ccccc1)Nc1ccc(NC(=O)c2ccccc2)nc1	4	-5	-7	-5	6	33*	-18
Nc1c(N(Cc2ccco2)C(=O)COc2ccc(Cl)cc2)c(=O)[nH]c(=O)n1Cc1ccccc1	3	.	.	6	5	16	.
COC(=O)[C@]12C[C@H](CC(=O)NCc3cccc(C(F)(F)F)c3)C(=O)N(Cc3cccc4ccccc34)C1=C[C@H](C(C)C)O[C@@H]2C1CC1	.	.	.	.	.	21	.
Cc1cc(C)nc(NN=Cc2ccc([N+](=O)[O-])o2)n1	58	.	.	26	.	.	.
C(=N\Nc1ncnc2sc3c(c12)CCC3)/c1ccncc1	.	-14	?	.	11	34*	-4
CC(C)C[C@H](NC(=O)c1nc[nH]c1C(=O)NC1CCN(C(=O)OC(C)(C)C)CC1)C(=O)OCc1ccccc1	.	2	98	.	-6	31*	14
Nc1cc2cccnc2cc1Cl	-7	.	.	0	1	39*	8
SMILES	ugtP null kill	3CLpro inhibitor	Mtb bLac sens	Sa RN4220 lethal	MazF activator	CCHF vOTU inh-1	CCHF vOTU inh-2
Cc1c(C=NNC(=O)c2cccc(F)c2)cnn1C	0	.	.	6	.	.	.
COCCn1c(SCC(=O)Nc2cccnc2Cl)nc2ccccc2c1=O	2	.	-5	4	9	31*	-12
O=C1CC(N2CCOCC2)=NN1c1ccc([N+](=O)[O-])cc1	-2	5	67	4	-1	104*	2
CCCCCn1c(NC(=O)c2ccco2)c(S(=O)(=O)c2ccc(C)cc2)c2nc3ccccc3nc21	4	2	-5	0	12	71*	-63
Cc1ccc(OCc2cc(C(=O)N3CCC(C(O)C(C)C)CC3)no2)cc1C (configuration not stated)	-3	-1	-1	4	4	33*	-9
CC(=NNC(=O)c1ccccc1)c1cc2cc([N+](=O)[O-])ccc2oc1=O	5	.	.	58	.	.	.
CC(C)(C)S(=O)N1Cc2cc(C(=O)N3CCc4ccccc4C3)nc(-c3cccc(-c4cccnc4)c3)c2[C@@H]1CCO (some centres not stated)	.	.	.	.	.	37*	9
COC(=O)c1cccc2c1-c1ccccc1C2=NO	21	.	.	-1	.	.	.
CC1CN(C(C)CO)C(=O)c2cccc(NS(=O)(=O)c3ccc(F)cc3)c2OC1CN(C)S(=O)(=O)c1cn(C)cn1 (configuration not stated)	4	.	.	3	.	.	.
O=C(O)/C(=C\c1cccc(F)c1)c1ccc(S(=O)(=O)N2CCCCC2)s1	-7	3	4	12	2	0	.
CN(c1ccccc1)c1ccc(/C=C(/CCC(=O)O)c2nc3ccccc3s2)cc1[N+](=O)[O-]	-7	.	.	10	-14	32*	26
C=CC[C@@H](CC(=O)N[C@H](CO)Cc1ccccc1)C(=O)N[C@@H](COC(=O)[C@H](CC=C)CC(=O)OC(C)(C)C)Cc1ccccc1	.	.	-3	.	1	20	.
CCCN(C(=O)c1cn(CCC)c2ccccc12)c1ccc(Oc2cccnc2)cc1	.	.	.	.	.	38*	3
Cc1ccccc1-n1c(SCc2c(C)noc2C)nnc1-c1ccncc1	0	1	-4	4	2	-10	.
CN(C(=S)Nc1ccc(Oc2ccccc2)cc1)c1ccc(O)cc1	8	-1	-2	-4	-1	30*	-24
Cc1cccc(N=Nc2c(O)[nH]c3ccc(Br)cc23)c1	29	6	1	7	-58	-13	.
N#Cc1ccc(-c2nc3cc(Cl)ccc3c(=O)n2O)cc1	-4	2	?	15	-2	-9	.
O=S(=O)(Nc1ccc(Cl)c(C(F)(F)F)c1)c1cnc[nH]1	0	4	7	4	4	32*	-15

From PubChem BioAssay
